The nature of assay [1]: Quantitative High-Throughput drug screen in 47 multiple myeloma cell lines against the NCATS MIPE library collection: INA6_PLB cell viability assay (AID 1918965; note: nearly all actives have a fitted effect of over 55% in size). As to conditions: INA6 myeloma viability, CellTiter-Glo ATP luminescence, 48 h; series mostly up to 45.8 µM. The gist of the method:
(§1)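 We plated 500 myeloma cells per well, pinned in MIPE 4.0 compounds, and incubated for 48 hours at 37C. ATP was then quantified with CellTiter-Glo, with DMSO and media-only wells defining 100% and 0%.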

Assay [2] in a line: Quantitative High-Throughput drug screen in 47 multiple myeloma cell lines against the NCATS MIPE library collection: JJN3_DSMZ cell viability assay (AID 1918966; note: nearly all actives have a fitted effect of over 50% in size). The note with it: JJN3 myeloma cells viability, CellTiter-Glo ATP, 48 h; series mostly up to 45.8 µM. The gist of the method:
as §1
In general terms: Cellular ATP, detected with luciferase, serves as a proxy for viable cell number.

The nature of assay [3]: Quantitative High-Throughput drug screen in 47 multiple myeloma cell lines against the NCATS MIPE library collection: KMS12PE_JCRB cell viability assay (AID 1918972). Note: nearly all actives have a fitted effect of over 30% in size. As to conditions: KMS12PE myeloma viability, CellTiter-Glo ATP, 48 h; series mostly up to 45.8 µM. The gist of the method: as §1
Assay [4] in a line: Quantitative High-Throughput drug screen in 47 multiple myeloma cell lines against the NCATS MIPE library collection: KMS20_JCRB cell viability assay (AID 1918973). Note: nearly all actives have a fitted effect of over 45% in size. The note with it: CellTiter-Glo ATP, 48 h; series mostly up to 45.8 µM. The gist of the method:
as §1

A short description of assay [5]: Quantitative High-Throughput drug screen in 47 multiple myeloma cell lines against the NCATS MIPE library collection: H1112_PLB cell viability assay (AID 1918967; note: nearly all actives have a fitted effect of over 30% in size). The note with it: H1112 myeloma cells viability, ATP luminescence, 48 h; series mostly up to 45.8 µM. The gist of the method:
as §1

Assay [6] can be described thus: Quantitative High-Throughput drug screen in 47 multiple myeloma cell lines against the NCATS MIPE library collection: KMS27_JCRB cell viability assay (AID 1918970). Note: nearly all actives have a fitted effect of over 30% in size. As to conditions: KMS27 myeloma cells, CellTiter-Glo ATP viability, 48 h; series mostly up to 45.8 µM. The gist of the method: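 CellTiter-Glo luminescence after 48 h drug exposure at 37 °C; 500 cells/well, 1536-well format, pin-tool compound addition; DMSO = 100%, media-only = 0% viability.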

Assay [7] is described as follows: Quantitative High-Throughput drug screen in 47 multiple myeloma cell lines against the NCATS MIPE library collection: KMS12BM_JCRB cell viability assay (AID 1918971). Note: nearly all actives have a fitted effect of over 35% in size. As to conditions: KMS12BM myeloma viability, CellTiter-Glo ATP, 48 h; series mostly up to 45.8 µM. The method, boiled down:
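CellTiter-Glo luminescence (ATP) after 48 h compound exposure, 37C/5% CO2; 500 cells/well; MIPE 4.0 approved/investigational drugs pinned in; DMSO = 100%, media only = 0% viability.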

Assay [8] in a line: Quantitative High-Throughput drug screen in 47 multiple myeloma cell lines against the NCATS MIPE library collection: Karpas25_ECACC cell viability assay (AID 1918968; note: nearly all actives have a fitted effect of over 35% in size). As to conditions: Karpas25 myeloma viability, CellTiter-Glo ATP, 48 h; series mostly up to 45.8 µM. The gist of the method:
as §1

The nature of assay [9]: Quantitative High-Throughput drug screen in 47 multiple myeloma cell lines against the NCATS MIPE library collection: KMS21BM_JCRB cell viability assay (AID 1918974). The note with it: ATP luminescence, 48 h; viability: at 45.8 µM (top of the series) unless noted. The method, boiled down:
as §1

Molecules are shown by their SMILES. Records with an inconclusive call do not appear. The source made the active and inactive calls. Calls come from the whole dose curve; as a rule, active = well fitted cell-killing curve with a large enough effect; inconclusive = small, poorly fitted or top-dose-only effect, or effect the other way; inactive = no such curve, though single readings can be large or run the other way.
Potency is the fitted concentration of half-maximal effect.

Turning to `CS(=O)(=O)c1cccc(CNc2nc(Nc3ccc4c(c3)CCC(=O)N4)ncc2C(F)(F)F)c1`, the Potency is 11.8 µM (active) in assay [1], 16.6 µM (active) in assay [2], 4.69 µM (active) in [3] and 14.8 µM (active) in assay [4].

In the case of `COc1ccc2c3n(c(=NC(=O)c4cccnc4)nc2c1OC)CCN3`, the figures for the Potency in assay [1], in assay [5] and in assay [6] were 23.5 µM (active), 4.69 µM (active) and 11.8 µM (active), respectively. Moreover, the Potency result in [7] was “inactive”.

`Cc1cc2c(C(C)C)c(O)c(O)c(C=O)c2c(O)c1-c1c(C)cc2c(C(C)C)c(O)c(O)c(C=O)c2c1O`: the Potency is 9.35 µM (active) in assay [1]; 18.7 µM (active) in [2]; 18.7 µM (active) in assay [5]; 14.8 µM (active) in assay [7]; 7.43 µM (active) in assay [3]; 11.8 µM (active) in [4].

Turning to `CCCCNc1cc(C(=O)O)cc(S(N)(=O)=O)c1Oc1ccccc1`, the Potency result in [1], in assay [2], in assay [7], in [3] and in assay [4] was “inactive” each time.

Regarding `CCC(C)n1ncn(-c2ccc(N3CCN(c4ccc(OC[C@H]5CO[C@](Cn6cncn6)(c6ccc(Cl)cc6Cl)O5)cc4)CC3)cc2)c1=O` (stereo partly drawn), the Potency result in [1], in assay [5] and in [8] was “inactive” throughout. Besides, the Potency in assay [7] was 3.32 µM (active).

Consider `C[C@@H]1CN(Cc2ccc(F)cc2)[C@@H](C)CN1C(=O)c1cc2c(C(=O)C(=O)N(C)C)cn(C)c2cc1Cl`, for which the Potency in assay [1] was 20.9 µM (active); in assay [5], 13.2 µM (active); in [8] it was 9.35 µM (active); in assay [3] it was 20.9 µM (active).

For the molecule `CNCc1ccc(-c2[nH]c3cc(F)cc4c3c2CCNC4=O)cc1`, in [1], the Potency was 23.5 µM (active). Also, the Potency entry in assay [2], in assay [5], in [8] and in assay [3] was “inactive” in each case.

Take `CCC(=O)N[C@H]1CC[C@H](C(=O)N(C)c2ccc(-c3nc4ccccc4o3)cc2)C1`: the Potency in assay [1] is 14.8 µM (active); in assay [5], 11.8 µM (active); in assay [8], 7.43 µM (active); in assay [6] it was 20.9 µM (active); in [3], 4.69 µM (active); in assay [4] it was 7.43 µM (active). For the same molecule, the Potency entry in [7] was “inactive”.

With `CCOc1ccc(Cc2cc([C@@H]3O[C@H](CO)[C@@H](O)[C@H](O)[C@@H]3O)ccc2Cl)cc1`, the Potency entry in assay [1], in assay [2] and in assay [7] was “inactive” throughout. The Potency in [8] was 18.7 µM (active); in assay [3], 26.4 µM (active).

Usually viability stands for a read-out of living cells in per cent, often relative to untreated cells. `COc1ccccc1-c1cccc(-c2c(O)c3cc(C#N)c(Cl)cc3[nH]c2=O)c1`: the Potency result in assay [1], in [2], in assay [5] and in assay [4] was “inactive” in each case. In assay [3], the Potency is 48.1 µM (active). The viability in [9] is 162% [at 92.2 µM] (active).

Take `O=C1CCCC2=C1C(c1[nH]ncc1Cl)N=C(Nc1nc3ccccc3o1)N2` (stereo not drawn): the Potency in [1] is 5.9 µM (active); in [2] it was 5.26 µM (active); in [8] it was 0.662 µM (active); in assay [7], 4.69 µM (active); in [3], 1.87 µM (active). Further, the Potency entry in [5] was “inactive”.

For the molecule `COc1ccc(-c2c(-c3ccc(O)cc3O)n[nH]c2C)cc1`, the Potency is 38.2 µM (active) in assay [1], 27 µM (active) in [8] and 27 µM (active) in assay [7].

Regarding `CCOc1cc(N2CCC(O)CC2)ccc1Nc1ncc2c(n1)N(C)c1ccccc1C(=O)N2C`, the Potency in assay [1] is 2.64 µM (active); in assay [8], 9.35 µM (active); in assay [6] it was 0.187 µM (active); in assay [7], 11.8 µM (active); in assay [3], 1.05 µM (active); in [9], 0.526 µM (active).

Regarding `CCC(C)N(C)C(=O)c1cc2ccccc2c(-c2ccccc2Cl)n1` (stereo not drawn), the Potency entry in assay [1], in assay [5] and in assay [4] was “inactive” throughout. The Potency in assay [6] is 16.6 µM (active).

`CC(C)(Sc1ccc(CCN(CCCCC2CCCCC2)C(=O)NC2CCCCC2)cc1)C(=O)O`: the Potency in assay [2] is 18.7 µM (active). The Potency result in [5], in assay [8] and in [6] was “inactive” throughout.

For the molecule `NNCCc1ccccc1`, the Potency in [2] was 18.7 µM (active); in assay [5], 0.059 µM (active); in assay [7], 14.8 µM (active); in assay [3], 14.8 µM (active); in assay [9], 13.2 µM (active).

In the case of `NCCc1ccc(O)c(O)c1`, the Potency was 20.9 µM (active) in [2]; 14.8 µM (active) in assay [8]; 16.6 µM (active) in assay [6]; 7.43 µM (active) in assay [7]; 20.9 µM (active) in [3]. Besides, the Potency entry in [5] is “inactive”.

Turning to `O=C(O)COCCN1CCN(C(c2ccccc2)c2ccc(Cl)cc2)CC1` (stereo not drawn), the Potency entry in assay [2], in [5], in assay [8], in [7] and in assay [3] was “inactive” in each case.

Regarding `Cc1cn[nH]c1`, the Potency in assay [2] is 1.48 µM (active); in [5] it was 6.62 µM (active); in assay [6], 0.264 µM (active); in assay [7], 0.0132 µM (active); in [3], 0.296 µM (active); in assay [4], 0.332 µM (active).

Turning to `Nc1ccc(S(=O)(=O)Nc2ccnn2-c2ccccc2)cc1`, the Potency entry in assay [2], in assay [5], in [8], in assay [7], in [3] and in [9] was “inactive” in each case.

Turning to `Nc1cccc(S(=O)(=O)N2CCCN(S(=O)(=O)c3ccc4c(c3)OCCO4)CC2)c1`, the Potency entry in assay [1], in assay [6] and in [3] was “inactive” throughout.

Consider `S=C(NCc1ccc2c(c1)OCO2)N1CCN(c2ncnc3c2oc2ccccc23)CC1`, for which the Potency in assay [1] is 1.08 µM (active); in assay [5] it was 0.605 µM (active); in [7] it was 1.91 µM (active); in assay [3], 1.52 µM (active); in [9], 1.21 µM (active).

For the molecule `O=C(O)CCc1ccc(NCc2cccc(Oc3ccccc3)c2)cc1`, the Potency result in assay [1], in assay [5], in assay [7] and in assay [3] was “inactive” each time.

For the origin of these results see PubChem BioAssay (NCATS).
